The record followed here is PubChem BioAssay.

Calls of active or inactive are those of the source.

Assay [1] can be described thus: binders of probe aFSTL3 on microarray, primary screen, stem cell growth factor project, biochemical, small-molecule microarray, fluorescence 635/667 (AID 1064).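 Further: measures binding of the biotinylated anti-FSTL3 antibody to printed compounds.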 To be noted: higher = more signal.
The nature of assay [2]: binders from COS7 lysate, DM2A8 probe, primary screen, torsin A project, cell lysate, small-molecule microarray, fluorescence 635/667 (AID 1065). To be noted: higher = more signal, COS7 lysate expressing mutant human TOR1A.
Assay [3] in a line: binders of probe aFGF2 on microarray, primary screen, stem cell growth factor project, biochemical, small-molecule microarray, fluorescence 635/667 (AID 1067).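 Further: measures binding of biotinylated aFGF2 protein to printed compounds on slides; z-score merges feature fluorescence and signal-to-noise across triplicate slides.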 To be noted: higher = more signal.
A short description of assay [4]: binders of probe aFGF10 on microarray, primary screen, stem cell growth factor project, biochemical, small-molecule microarray, fluorescence 635/667 (AID 1071).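 Further: score merges 667 nm spot intensity and signal to noise from triplicate slides.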 To be noted: higher = more signal.
The target of assay [5] is Neurogenic locus notch homolog protein 2 (Homo sapiens) (UniProt Q04721). The assay is described as follows: Notch2 binders on small-molecule microarrays, primary screen, biochemical, small-molecule microarray, 635 nm fluorescence, stem cell growth factors (AID 1073). To be noted: Notch2 binding, higher = more signal.
Chain of Neurogenic locus notch homolog protein 2 (Homo sapiens) (Q04721 whole entry, looked up, canonical isoform): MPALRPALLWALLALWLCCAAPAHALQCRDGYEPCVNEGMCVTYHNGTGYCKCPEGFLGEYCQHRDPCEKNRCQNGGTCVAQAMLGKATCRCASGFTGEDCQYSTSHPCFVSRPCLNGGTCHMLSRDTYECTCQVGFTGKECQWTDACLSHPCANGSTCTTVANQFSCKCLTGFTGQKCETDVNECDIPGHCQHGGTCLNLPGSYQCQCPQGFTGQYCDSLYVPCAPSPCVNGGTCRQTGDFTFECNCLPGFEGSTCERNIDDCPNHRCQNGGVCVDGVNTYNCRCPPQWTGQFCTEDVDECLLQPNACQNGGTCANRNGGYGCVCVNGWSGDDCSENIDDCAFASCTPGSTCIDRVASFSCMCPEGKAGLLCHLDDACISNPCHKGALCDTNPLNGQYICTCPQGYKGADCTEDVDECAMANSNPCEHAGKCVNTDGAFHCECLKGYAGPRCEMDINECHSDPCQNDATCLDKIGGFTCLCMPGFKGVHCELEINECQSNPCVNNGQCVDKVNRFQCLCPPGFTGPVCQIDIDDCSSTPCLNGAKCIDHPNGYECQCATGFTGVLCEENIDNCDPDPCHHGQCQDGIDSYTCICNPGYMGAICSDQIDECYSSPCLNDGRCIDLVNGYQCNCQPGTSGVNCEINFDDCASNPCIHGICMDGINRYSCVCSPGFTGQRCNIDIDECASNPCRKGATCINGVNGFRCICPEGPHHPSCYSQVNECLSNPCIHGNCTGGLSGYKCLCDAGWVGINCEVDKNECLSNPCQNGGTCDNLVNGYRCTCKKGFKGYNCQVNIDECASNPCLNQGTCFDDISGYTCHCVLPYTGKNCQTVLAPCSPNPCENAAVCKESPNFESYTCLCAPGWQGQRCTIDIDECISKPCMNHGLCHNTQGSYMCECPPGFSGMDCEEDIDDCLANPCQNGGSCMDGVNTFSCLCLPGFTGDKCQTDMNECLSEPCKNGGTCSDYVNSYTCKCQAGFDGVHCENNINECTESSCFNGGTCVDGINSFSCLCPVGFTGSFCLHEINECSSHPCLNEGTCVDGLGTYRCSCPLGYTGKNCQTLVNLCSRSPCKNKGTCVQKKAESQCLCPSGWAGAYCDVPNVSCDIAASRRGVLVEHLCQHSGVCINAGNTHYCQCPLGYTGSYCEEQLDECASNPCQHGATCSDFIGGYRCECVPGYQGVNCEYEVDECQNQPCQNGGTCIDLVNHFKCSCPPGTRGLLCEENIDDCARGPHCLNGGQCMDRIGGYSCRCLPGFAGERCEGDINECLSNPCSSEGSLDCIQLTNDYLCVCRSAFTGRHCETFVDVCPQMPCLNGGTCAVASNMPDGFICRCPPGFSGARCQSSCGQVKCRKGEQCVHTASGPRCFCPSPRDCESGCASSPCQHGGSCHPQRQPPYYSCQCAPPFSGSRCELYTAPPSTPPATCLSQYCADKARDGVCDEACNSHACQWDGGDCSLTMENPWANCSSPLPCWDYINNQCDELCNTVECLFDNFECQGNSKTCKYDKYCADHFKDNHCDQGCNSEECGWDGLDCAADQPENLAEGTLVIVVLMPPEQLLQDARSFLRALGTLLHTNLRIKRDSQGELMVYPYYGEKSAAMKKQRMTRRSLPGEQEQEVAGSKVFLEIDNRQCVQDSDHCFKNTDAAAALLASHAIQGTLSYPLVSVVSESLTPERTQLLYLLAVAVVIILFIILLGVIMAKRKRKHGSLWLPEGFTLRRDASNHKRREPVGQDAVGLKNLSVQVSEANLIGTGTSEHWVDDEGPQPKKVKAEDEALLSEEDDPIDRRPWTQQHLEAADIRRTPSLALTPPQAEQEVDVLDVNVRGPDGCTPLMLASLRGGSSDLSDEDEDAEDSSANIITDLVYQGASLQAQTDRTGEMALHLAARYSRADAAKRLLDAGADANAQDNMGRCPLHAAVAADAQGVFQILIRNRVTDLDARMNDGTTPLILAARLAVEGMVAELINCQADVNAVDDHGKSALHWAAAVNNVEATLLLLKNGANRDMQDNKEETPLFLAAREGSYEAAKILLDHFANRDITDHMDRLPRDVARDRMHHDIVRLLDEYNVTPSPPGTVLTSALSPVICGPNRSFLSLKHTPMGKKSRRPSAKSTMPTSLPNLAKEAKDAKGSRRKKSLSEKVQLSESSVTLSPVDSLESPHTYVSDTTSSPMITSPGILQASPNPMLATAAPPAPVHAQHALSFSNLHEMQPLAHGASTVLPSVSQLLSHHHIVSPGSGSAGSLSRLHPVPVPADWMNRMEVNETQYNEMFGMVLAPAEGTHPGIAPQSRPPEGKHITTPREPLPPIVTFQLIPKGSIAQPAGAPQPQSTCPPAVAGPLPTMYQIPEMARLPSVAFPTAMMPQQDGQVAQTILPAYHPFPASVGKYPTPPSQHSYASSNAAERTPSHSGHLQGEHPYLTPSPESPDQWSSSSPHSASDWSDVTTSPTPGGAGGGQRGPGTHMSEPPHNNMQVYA
The target in assay [6] is Pro-neuregulin-1, membrane-bound isoform (Homo sapiens) (UniProt Q02297). Nature of the assay: NRG1 binders on small-molecule microarrays, primary screen, psychiatric disease protein project, biochemical, small-molecule microarray, fluorescence 635/667 (AID 1075).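 Further: score combines 667 nm spot fluorescence with signal to noise.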 To be noted: NRG1 binding, 635 nm fluorescence, higher = more signal.
Chain of Pro-neuregulin-1, membrane-bound isoform (Homo sapiens) (Q02297 whole entry, looked up, the tested form may be a part, canonical isoform): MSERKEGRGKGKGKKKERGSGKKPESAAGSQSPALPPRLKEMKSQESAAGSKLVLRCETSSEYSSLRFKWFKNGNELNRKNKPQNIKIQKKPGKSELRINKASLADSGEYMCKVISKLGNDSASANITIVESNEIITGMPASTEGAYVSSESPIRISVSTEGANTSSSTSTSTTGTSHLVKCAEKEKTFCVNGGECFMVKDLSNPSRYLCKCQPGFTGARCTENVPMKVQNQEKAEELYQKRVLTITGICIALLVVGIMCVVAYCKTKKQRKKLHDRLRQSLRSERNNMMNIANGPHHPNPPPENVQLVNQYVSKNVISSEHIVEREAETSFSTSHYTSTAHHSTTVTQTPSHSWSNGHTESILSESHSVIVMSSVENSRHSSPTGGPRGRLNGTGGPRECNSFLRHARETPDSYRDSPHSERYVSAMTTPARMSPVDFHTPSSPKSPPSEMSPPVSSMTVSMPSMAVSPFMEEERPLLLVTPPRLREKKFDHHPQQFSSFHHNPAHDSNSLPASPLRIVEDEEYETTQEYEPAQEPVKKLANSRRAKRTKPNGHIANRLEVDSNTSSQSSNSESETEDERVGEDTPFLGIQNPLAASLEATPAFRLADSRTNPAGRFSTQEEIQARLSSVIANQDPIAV
Assay [7] relates to Neuregulin-1 EGF-like domain. The assay is described as follows: binders of neuregulin-1 EGF-like domain, primary screen, biochemical, small-molecule microarray, 635 nm fluorescence (AID 1081).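 Further: binding of the protein to compounds printed on small-molecule microarray slides.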 To be noted: small-molecule microarray binding, higher = more signal.
Assay [8] is described as follows: FRG1 promoter luciferase signal modulators, primary screen, FRG1 inhibition for FSHD, cell-based, C2C12 myotubes, firefly/Renilla luciferase, luminescence (AID 1084). To be noted: higher = more signal, called active from +8 up or from −8 down.
Assay [9] is described as follows: binders of probe aFST on microarray, primary screen, stem cell growth factor project, biochemical, small-molecule microarray, fluorescence 635/667 (AID 1086).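 Further: score merges 667 nm fluorescence with signal-to-noise of each printed compound spot.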 To be noted: higher = more signal.
Assay [10] in a line: binders of probe aHhip on microarray, primary screen, stem cell growth factor project, biochemical, small-molecule microarray, fluorescence 635/667 (AID 1087).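 Further: score merges spot fluorescence at 667nm with spot signal to noise ratio.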 To be noted: higher = more signal.
Assay [11] has as its system PRMT1 (protein arginine N-methyltransferase 1). Nature of the assay: PRMT1 binders on small-molecule microarrays, primary screen, biochemical, small-molecule microarray, 635 nm fluorescence (AID 1088).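 Further: binding of Prmt1 protein to compounds spotted on small-molecule microarray slides.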 To be noted: small-molecule microarray binding, higher = more signal.
Assay [12] is described as follows: yeast growth modulation, basal conditions, primary screen, YJM789 clinical isolate, OD600, 24 h (AID 1089).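 Further: growth of clinical yeast isolate S. cerevisiae YJM 789 seeded 1000 cells per well; test concentration not given here.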 To be noted: S. cerevisiae YJM789 growth, higher = more signal, called active from +8 up or from −8 down.
Assay [13] in a line: fission yeast growth modulation, primary screen, strain 972, OD600, 24 h, no modulator (AID 1090).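 Further: basal condition with compound alone and no growth modifier present; test concentration not given here.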 To be noted: S. pombe 972 growth, higher = more signal, called active from +8 up or from −8 down.
A short description of assay [14]: S. cerevisiae growth modulation with rapamycin, primary screen, strain BY4716, OD600, 96 h (AID 1091). Further: test concentration not given here. To be noted: higher = more signal, called active from +8 up or from −8 down.
The target of assay [15] is Torsin-1A-interacting protein 2 (Homo sapiens) (UniProt Q8NFQ8). Nature of the assay: LULL1 binders on small-molecule microarray, primary screen, cell lysate, human LULL1 lysate, 635/667 nm fluorescence (AID 1092).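 Further: probe is lysate of COS7 cells overexpressing human LULL1; score merges per-feature 667 nm fluorescence with signal-to-noise.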 To be noted: hLULL1 lysate binding, 635 nm fluorescence, higher = more signal.
Chain of Torsin-1A-interacting protein 2 (Homo sapiens) (Q8NFQ8 whole entry, looked up): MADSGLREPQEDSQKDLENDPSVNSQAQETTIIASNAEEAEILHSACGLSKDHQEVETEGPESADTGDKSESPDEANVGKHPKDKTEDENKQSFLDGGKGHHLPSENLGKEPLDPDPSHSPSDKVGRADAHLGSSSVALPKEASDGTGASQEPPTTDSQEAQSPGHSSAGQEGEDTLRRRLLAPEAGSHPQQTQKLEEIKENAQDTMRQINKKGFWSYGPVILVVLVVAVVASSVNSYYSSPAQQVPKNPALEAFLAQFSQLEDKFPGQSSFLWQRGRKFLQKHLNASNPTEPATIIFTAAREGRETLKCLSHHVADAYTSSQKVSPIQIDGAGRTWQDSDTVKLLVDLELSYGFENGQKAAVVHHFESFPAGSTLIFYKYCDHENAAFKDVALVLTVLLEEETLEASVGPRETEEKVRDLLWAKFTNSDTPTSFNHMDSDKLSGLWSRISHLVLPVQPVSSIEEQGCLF
The nature of assay [16]: E. coli growth modulation, two-sided OD650, primary screen, E. coli filamentation project, strain DRC41, 24 h (AID 1093).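 Further: MC1000 strain lacking acrAB efflux and sulA so SOS filamentation is blocked; test concentration not given here.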 To be noted: OD650, 24 h, higher = more signal, called active from +8 up or from −8 down.
Assay [17] in a line: small-molecule microarray binders of probe aLefty2, primary screen, biochemical, biotinylated probe, 635/667 nm fluorescence (AID 1094).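 Further: score merges spot fluorescence near 667 nm with spot signal-to-noise ratio.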 To be noted: higher = more signal.
Assay [18] deals with Noggin (protein binding on small-molecule microarray). Nature of the assay: Noggin binders on small-molecule microarray, primary screen, biochemical, 635/667 nm fluorescence (AID 1095).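 Further: score merges 667 nm feature fluorescence with signal to noise over triplicate slides.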 To be noted: 635 nm fluorescence, higher = more signal.
For assay [19], the target named is Neurogenic locus notch homolog protein 3 (Homo sapiens) (UniProt Q9UM47). Nature of the assay: NOTCH3 binders on small-molecule microarray, primary screen, biochemical, 635/667 nm fluorescence (AID 1096). To be noted: NOTCH3 binding, 635 nm fluorescence, higher = more signal.
Assay [20] can be described thus: small-molecule microarray binders of probe aEGFR, primary screen, biochemical, biotinylated probe, 635/667 nm fluorescence (AID 1097).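 Further: probe is a biotinylated anti-EGFR antibody binding compounds printed on slides; score combines fluorescence near 667 nm and signal to noise of each spot.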 To be noted: higher = more signal.

As to `COC(=O)C1=C(C)N(Cc2ccccc2)C2=C3C(=O)OCC[C@@H]3[C@@](O)(C(=O)OC)C(=O)N2[C@@H]1c1ccccc1`, the composite z-score in [1] was -0.69; in [2], -0.0402; in [3], -0.118; in assay [4], 0.495; in assay [5], 0.346; in assay [6], -0.143. Also, the composite z-score was 0.0271 in assay [7]; -0.0464 in assay [9]; 0.0139 in assay [10]; -0.737 in assay [11]; 0.0296 in assay [15]; -0.0342 in assay [17]. For the same compound, the composite z-score in assay [18] is 0.454; in assay [19], 0.542; in assay [20] it was 0.0035. Also, the z-score in assay [8] was 0.245 (inactive); in assay [12] it was 0.833 (inactive); in [13] it was -0.992 (inactive); in assay [14], -0.265 (inactive); in assay [16], 0.659 (inactive).

In the case of `CCOC(=O)NN=C1C[C@@H](O)[C@@H](O)[C@@H]2[C@@H]3C(=O)N(c4ccc(F)cc4F)C(=O)[C@@H]3CC[C@H]12`, the composite z-score is -0.496 in [1]; 0.364 in assay [2]; -0.0131 in [3]; 0.202 in assay [4]; 0.501 in assay [5]; -0.0227 in assay [6]. In addition, the composite z-score in assay [7] is 0.158; in [9], 0.411; in [10], -0.137; in [11], -0.334; in assay [15] it was -0.35; in assay [17], -0.185. Also, the composite z-score in assay [18] came out at 0.555; in assay [19], 0.625; in assay [20], 0.021. The z-score in [8] was 0.816 (inactive); in assay [12], -0.01 (inactive); in [13], -0.816 (inactive); in [14], -0.155 (inactive); in assay [16] it was 0.786 (inactive).

Regarding `COc1ccc(O[C@H]2C=C[C@@H](c3ccccc3)O[C@@H]2COC(=O)CCC(C)=NOC[C@@H](O)COCc2ccco2)cc1`, the composite z-score in [1] is 0.776; in assay [2], -1.81; in assay [3] it was -0.411; in assay [4], -1.98; in [5] it was -2.67; in assay [6] it was -1.28. The composite z-score in [7] was -0.649; in assay [9], -2.3; in assay [10] it was -0.115; in [11], -1.02; in assay [15], -1.82; in [17], -0.443. Besides, the composite z-score in assay [18] was -1.66; in [19], -1.74; in [20], -0.48. Further, the z-score is 0.838 (inactive) in [8]; -1.2 (inactive) in assay [12]; -0.761 (inactive) in assay [13]; -0.244 (inactive) in assay [14]; -0.541 (inactive) in assay [16].

For `CCOC(=O)[C@H](CC(C)C)NC(=O)CCC1CC(OC(=O)NCc2ccc3c(c2)OCO3)CC2(CCCC(COC(=O)NCCc3ccc(Cl)cc3)O2)O1` (stereo not given in full), the composite z-score was -0.549 in assay [1]; -0.08 in [2]; -0.129 in assay [3]; 0.744 in assay [4]; 0.331 in assay [5]; 1.1 in [6]. Also, the composite z-score in [7] is 0.993; in assay [9], -0.0845; in [10] it was -0.0237; in [11] it was 1.3; in [15], 1.39; in assay [17] it was -0.0615. The values for the composite z-score in [18], in assay [19] and in [20] were 0.553, 0.951 and 0.065, respectively. Further, the z-score in assay [8] is 0.924 (inactive); in [12], -1.06 (inactive); in assay [13] it was -0.571 (inactive); in [14], -1.81 (inactive); in assay [16] it was 0.544 (inactive).

Regarding `CO[C@@H]1C=CCC(=O)N[C@@H](C)C(=O)OC[C@@H](NS(=O)(=O)c2ccc(C)cc2)[C@H](C)C=CCC(=O)OC[C@H]1C`, the composite z-score in assay [1] was -0.296; in assay [2], 0.43; in [3] it was -0.238; in [4], 0.199; in assay [5], -0.765; in assay [6], -0.589. In addition, the composite z-score in [7] was -0.919; in [9] it was -0.0849; in assay [10], 0.21; in [11] it was 0.375; in [15] it was -1.35; in assay [17], -0.15. Further, the composite z-score was 0.98 in assay [18], -0.381 in [19] and -0.123 in [20]. Further, the z-score in assay [8] is -1.04 (inactive); in assay [12], -0.413 (inactive); in assay [13], -0.266 (inactive); in [14], -0.411 (inactive); in [16], 0.0927 (inactive).
